# This is a sample that favours compounds with a hit; in the whole collection about 11% have one here.
# L3MBTL1 inh: qHTS Assay for the Inhibitors of L3MBTL1; Lethal(3)malignant brain tumor-like protein 1 (Homo sapiens), Q9Y468; AlphaScreen L3MBTL1–H3K9me1 peptide binding; Potency, µM (highest dose often 57.1 µM), actives largely listed as inhibitors; 230,000 tested, 0.66% active; AID 485360, 2010; further: nearly all actives have a fitted effect of over 60% in size
#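 AlphaScreen proximity signal between nickel-chelate acceptor and streptavidin donor beads (final 10 ug/mL) reports binding of 50 nM L3MBTL1 to 75 nM biotin-H3 K9me1 peptide; complex incubated with compounds 30 min at room temperature; cefsulodin titration as control.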
# BAZ2B block: qHTS Assay for Inhibitors of BAZ2B; Bromodomain adjacent to zinc finger domain protein 2B (Homo sapiens), Q9UIF8; AlphaScreen BAZ2B-H3K14Ac peptide displacement; Potency, µM (series often up to 114 µM), usual class: inhibitors; 360,000 tested, 4.4% active; AID 504333, 2011; further: nearly all actives have a fitted effect of over 60% in size
#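 Complex of BAZ2B and biotin-H3K14Ac (50 nM apiece) forms over 30 min at RT, then faces library compounds up to 110 uM for another 30 min; AlphaScreen beads added, 20 min dark incubation, luminescence read.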
# G9a block: qHTS Assay for Inhibitors of Histone Lysine Methyltransferase G9a | Histone-lysine N-methyltransferase EHMT2 (Homo sapiens), Q96KQ7 | AID 504332, 2011 | G9a H3K9 monomethylation, AlphaScreen, 2 h | Potency, µM (series often up to 102 µM), most hits filed as inhibitors | 350,000 tested, 8.8% active; further: nearly all actives have a fitted effect of over 75% in size
#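 G9a (20 nM) preincubated 15 min RT with compounds, then 500 nM biotinylated H3K9 peptide and 20 uM SAM added; 2 h RT reaction. Monomethyl-H3K9 product detected by AlphaScreen with anti-H3K9me1 antibody, streptavidin donor and anti-rabbit IgG acceptor beads.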
# HP1b binding inh: HTS for Inhibitors of HP1-beta Chromodomain Interactions with Methylated Histone Tails. Chromobox protein homolog 1 (Homo sapiens), P83916. AlphaScreen HP1-beta / biotin-H3K9me3 peptide binding. Potency, µM (doses to about 114 µM), usual class: inhibitors. 390,000 tested, 0.56% active. AID 540317, 2011; further: nearly all actives have a fitted effect of over 70% in size
#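 Compound inhibition of the preformed complex between 50 nM HP1-beta and 50 nM biotinylated H3K9me3 peptide was read by AlphaScreen. Buffer was PBS pH 7.4 with 0.01% Tween-20. Incubations ran 30 min at room temperature, with 10 ug/mL donor/acceptor beads.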
# JMJD2A Tudor: qHTS Assay for Inhibitors of JMJD2A-Tudor Domain. 390,000 tested, 4.4% active. Potency, µM (titrated, usually from 114 µM), actives largely listed as inhibitors. AlphaScreen JMJD2A-Tudor / H3K4me3 peptide binding. Lysine-specific demethylase 4A (Homo sapiens), O75164; further: nearly all actives have a fitted effect of over 50% in size
# A number is an active result; n = inactive; u = inconclusive; x = no result shown; ! = not confirmed by another sample; [ ] = remark or other dose. The call rests on the fitted dose curve; in most records, active means well fitted inhibition curve with a large enough effect; inconclusive means small, poorly fitted or top-dose-only effect; inactive means no such curve, though single readings can be large or run the other way.
SMILES,L3MBTL1 inh,BAZ2B block,G9a block,HP1b binding inh,JMJD2A Tudor
O=Nc1ccc2oc(=O)ccc2c1,x,x,2.2µM,x,x
OCc1ccc2c(c1)c(-c1ccc3c(c1)OCCO3)c(-c1ccccc1)n2-c1ccccc1,n,u,n[0.501 µM],n,44.7µM
Cc1ccc(S(=O)(=O)Nc2cc3c(cc2C)n(C)c(=O)c(=O)n3C)cc1,x,n,n,n,n
Cc1ccc(N2C(=O)c3ccc(C(=O)O)cc3C2=O)cc1C,x,n,n,n,n
O=C(NCCCN1CCCC1=O)c1ccc2c(=O)n(-c3ccc(F)cc3)c(=S)[nH]c2c1,n,n,31.6µM,x,x
COc1ccc(CCn2c(=N)c(C(=O)NC3CCCCC3)cc3c(=O)n4ccccc4nc32)cc1,x,n,n[0.0925 µM],n,n
Cc1ccc(S(=O)(=O)NNC(=O)c2cnn(-c3ccc(Cl)cc3)c2C(F)(F)F)cc1,n,n,56µM,n,n
COc1ccc2cc(C(=O)NCc3ccccc3)c(=O)oc2c1,x,n,x,n,n
O=C(Nc1ccccc1F)c1nc(S(=O)(=O)Cc2ccccc2F)ncc1Cl,x,n,u,n,n
O=S(=O)(O)c1cc(Cl)cc(N=Nc2ccc(O)cc2O)c1O,x,x,x,u,20µM
COc1ccc(C(=O)O)cc1NC(=S)NC(=O)c1ccc(-c2ccc(Cl)cc2)o1,x,u,44.7µM,n,u
CC1CCCC(NCC(O)COC(c2ccc(F)cc2)c2ccc(F)cc2)C1C (stereo unspecified),n,u,8.9µM,u,1µM
CN(C)CCNC(=O)c1ccc2nc(Cc3ccccc3)oc2c1,x,n,n,n,n
Cc1cc(C)cc(N(CC(=O)N2CCN(Cc3ccccc3)CC2)S(=O)(=O)c2c(C)noc2C)c1,n,n,50.1µM,n,n
O=C(CCCN1C(=O)CCC1=O)Nc1ccccc1F,x,u,56.2µM,n,n
CC1=NN(c2nc(-c3ccc(C)cc3)cs2)C(=O)C1N=Nc1ccccc1O (stereo unspecified),n,u,x,n,u
Nc1ccc(NC(=O)c2ccc(C(=O)Nc3ccc(N)cc3)cc2)cc1,n,71µM,n,n,56µM
O=C1N(Cc2ccccc2)CC2(Br)COCOC12O (stereo unspecified),x,x,x,7.1µM,3.5µM
CCCCN(C(=O)c1cc(Cl)nc2ccccc12)c1c(N)n(CCCC)c(=O)[nH]c1=O,n,n,56µM,n,n
Cc1ccccc1CN1c2ccccc2-c2nc(SCC(=O)Nc3cc(F)ccc3F)ncc2S1(=O)=O,x,n,n,n,n
COc1ccc(CC(=O)NCc2n[nH]c(=S)n2-c2ccccc2)cc1,x,n,14µM,n,u
COc1ccc(CNc2cc(C)ccc2C)c(OC)c1OC,n,n,u,n,n
CCC(C)(C)n1nnnc1C(c1cc2ccc(OC)cc2[nH]c1=O)N1CCCCC1 (stereo unspecified),x,n,u,n,n
CCOC(=O)Cn1c(=O)oc2cc(S(=O)(=O)N3CCC(C(=O)OCC)CC3)ccc21,x,n,n,n,n
CN1CCN(C(=S)NC(=O)c2ccc(S(=O)(=O)N3CCOCC3)cc2)CC1,n,u,u,n,44.7µM
SMILES,L3MBTL1 inh,BAZ2B block,G9a block,HP1b binding inh,JMJD2A Tudor
CC(=O)N1CCc2c(sc3c2c(=O)n(-c2ccc(C)cc2)c(=O)n3Cc2ccccc2C)C1,x,n,n,n,u
Cc1oc(-c2ccc(C(=O)NCc3ccccc3F)cc2)nc1COc1ccccc1,x,n,n,n,n
CC1CCN(CC(O)COC2CC(C)CC(C)(C)C2)CC1 (stereo unspecified),x,x,x,n,n
CN(C)Cc1c(O)ccc2c1O/C(=C\C=C\c1ccccc1)C2=O,n,n,u,n,n[11.4 µM]
Cc1ccc(S(=O)(=O)Nc2cc(Br)cc3cccnc23)cc1,x,x,x,n,n
Cn1nccc1C(=O)NCc1ccc2c(c1)CCN2C(=O)c1ccc(F)cc1,x,n,n,n,n
[N-]=[N+]=Nc1ccc(C(=O)CSC[C@H](NC(=O)CC[C@H](N)C(=O)O)C(=O)NCC(=O)O)cc1,x,x,32µM!,x,x
Cc1ccc([N+](=O)[O-])cc1S(=O)(=O)Nc1ccc(-c2ccc(N3CCCC3)nn2)cc1,n,n,n[2.33 µM],n,n
CC1CCCC/C1=N\NS(=O)(=O)c1ccc(Br)cc1 (stereo unspecified),x,n,3.5µM,n,n
COc1ccc2c(c1)c(C(=O)CN1CCN(c3ccccc3)CC1)c(C)n2C,n,u,35µM,n,n
CCOc1ccc(NC(=O)C(c2ccccn2)N(C(=O)CCl)c2ccc(OCC)cc2)cc1 (stereo unspecified),n,u,3.55µM,n,u
CC(=O)C1=C(O)C(=O)N(CCc2c[nH]c3ccccc23)C1c1ccc(C)cc1 (stereo unspecified),n,n,45µM,n,n
COc1ccc2[nH]c(=O)c(CN(CCN3CCCC3)C(=O)Nc3ccccc3Cl)cc2c1,n,n,50µM,n,n
Cc1[nH]c2c(C)cccc2c1CCNS(=O)(=O)c1cccc([N+](=O)[O-])c1,n,50µM,u,u,u
CC1CCN(C(=O)C2CCN(CC(C)c3ccccc3)CC2)CC1 (stereo unspecified),n,n,u,u,u
O=[N+]([O-])c1ccc(N2CCN(Cc3ccc(Br)o3)CC2)cc1,n,79.4µM,u,u,22.4µM
CCc1cccc(NC(=O)Nc2csc3c2CCCC3)c1,x,n,n,n,n
Cc1ccc(C)c(Nc2nc3c(S(=O)(=O)c4ccc(Br)cc4)nnn3c3ccsc23)c1,x,50µM,18µM,n,56µM
Cc1ccc(NC(=O)c2cncc(Br)c2)c(O)c1,n,n,n,n,n
Cn1c2cc(S(C)=O)sc2c2cnn(Cc3ccccc3F)c(=O)c21 (stereo unspecified),x,x,x,x,n
COc1ccc(OC)c(NC(=O)Cc2csc(NC(=O)Nc3ccccc3OC)n2)c1,n,n,44.7µM,n,u
CCn1cc(C(=O)NCCc2ccc(OC)c(OC)c2)c(=O)c2cc(S(=O)(=O)N3CCc4ccccc4C3)ccc21,x,x,u,n,n
Nc1nc(-c2ccccc2Cl)cs1,x,x,x,u,n
COC(=O)c1ccc2c(=O)n(CCCCCC(=O)N3CCN(c4cccc(C)c4C)CC3)c(=O)[nH]c2c1,x,n,u,n,n
N#CC(C#N)=c1ccc2c(c1)NC1(CCCCC1)N=2,28.2µM,12.6µM,11.2µM,31.6µM,22.4µM
O=C(/C=C\c1ccccc1)Oc1cccc2cccnc12,u,40µM,n,n,n
CCOC(=O)c1ccc(CNCc2ccccc2)cc1,n,n,u,n,n
O=C(NCc1ccc(F)cc1)C1CCCN(c2ncnc3onc(-c4ccc(F)cc4)c23)C1 (stereo unspecified),x,n,n,n,n
